Only some compounds are listed: those with a hit (about 4% of all), similar ones and a draw of the others.
HIF-2a block – blocks HIF-2a reporter activity. inhibition, % at 18.8 µM. 360,000 compounds, 0.72% hits. 786-0 RCC cells HIF-2a reporter, luciferase luminescence, overnight;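 active = inhibition of the luminescence signal of 40% or more relative to plate controls, in a single-dose primary screen at 18.75 µM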
KKLEB tox – counter-screen for CF NF-kB inhibitors: cytotoxicity. activity change (cytotoxicity), % at 5 µM. 360,000 compounds, 0.36% hits. KKLEB CF airway cells viability, ATPlite luminescence, overnight; stronger effect = lower value; cells stimulated with P. aeruginosa culture filtrate. AID 602141;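 active = corrected activity change at or below -50% at 5 µM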
TWEAK-Fn14 inh – inhibitors of TWEAK-Fn14 interaction signaling; TWEAK-stimulated Fn14 reporter cells, luciferase luminescence, 8 h; inhibition, % at 10 µM; 360,000 compounds, 2% hits; AID 1159606; in the data active = inhibition above about 50%
TROY NFkB inh – blocks TROY-dependent signaling in reporter cells. Q293 LMP1-TROYcd NF-kB luciferase reporter, 4 h. AID 1347056. 360,000 compounds, 0.98% hits. inhibition, % at 10 µM;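 active = compounds whose plate-normalised and pattern-corrected inhibition of the luciferase reporter signal at the single screening dose is 50% or more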
CF NFkB inh – inhibitors of cystic fibrosis induced NF-kB. KKLEB NF-kB-GFP reporter, PAF-induced, GFP fluorescence overnight. inhibition, % at 5 µM. 360,000 compounds, 0.86% hits. AID 588850;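 active = at least 50% inhibition at 5 µM, scaled per plate between neutral and stimulator controls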;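 note: PAF is a Pseudomonas aeruginosa culture filtrate used as stimulus; plate controls were PAF-stimulated DMSO wells for no effect and unstimulated DMSO wells for full effect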
Peg3 promoter – Peg3 promoter activity inhibition; inhibition, % at 20 µM; HeLa PEG-Prom luciferase reporter, luminescence, overnight; 360,000 compounds, 1.7% hits; AID 588405;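 active = inhibition of at least 50% at 20 µM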
An asterisk follows results filed as active; . = no result shown; ! = not active in a repeat.

SMILES | HIF-2a block | KKLEB tox | TWEAK-Fn14 inh | TROY NFkB inh | CF NFkB inh | Peg3 promoter
COc1cccc(-c2cnc(C(O)c3cccc(F)c3)[nH]2)c1 (configuration not stated) | -110 | -1 | 42 | 52* | -5 | -44
COc1ccc(O)c(C(=O)CC(=O)c2ccc(F)cc2)c1 | 10 | -31 | 85* | 40 | -12 | -13
CSc1ccc(/C=N/NC(=O)c2ccc(C)c(C)c2)cc1 | -147 | 8 | -7 | -64 | -19 | -86
CC(=O)Oc1ccccc1Cn1c(C)c(C(=O)N(C)Cc2ccc(F)cc2)sc1=O | 9 | -14 | 14 | 5 | 9 | 10
CC(C)(C)OC(=O)[C@H](Cc1ccccc1)NC(=O)c1ncn2c1c(=O)[nH]c1ccc(Br)cc12 | 13 | -45 | -9 | 24 | 46 | 35
CCOc1cc(/C=N/NC(N)=O)cc(Br)c1OCc1ccccc1F | 27 | 3 | 12 | 2 | -34 | 14
Cc1cccc(NC(=O)c2cc3ccccc3c(=O)o2)n1 | -237 | -8 | 51* | -34 | -28 | -145
COCCn1c(C)cc(C(=O)CSc2nc3ccccc3o2)c1C | -124 | 4 | -7 | 5 | -14 | -190
COc1ccc(C(NC(=O)C2CCN(CCOc3ccc(Cl)cc3Cl)CC2)c2cccs2)cc1 (configuration not stated) | -28 | -18 | -4 | 51* | 27 | -1
C[C@@H]1CN([C@H](C)CO)C(=O)CCCn2cc(nn2)CO[C@H]1CN(C)C(=O)Nc1ccc(F)cc1 | 6 | 4 | -4 | -8 | 2 | -7
O=C(/C=C/c1ccc(Cl)cc1Cl)Nc1cccc(S(=O)(=O)NC2=NCCC2)c1 | -177 | -58* | 26 | -9 | -3 | -161
COc1ccccc1N=Nc1ccc(O)c2ncccc12 | -96 | -20 | 42 | 65* | -2 | 20
COc1ccc(OC)c(/C=C/c2ccc3cccc(O)c3n2)c1 | -95 | 5 | -9 | -11 | -41 | 83*
COC(=O)c1ccc(COC(=O)CNC(=O)CNC(=O)c2ccc(OC)cc2)cc1 | -3 | 7 | 3 | 17 | -24 | -14
Cc1cccc(-c2nc(S(=O)(=O)c3ccc(F)cc3)c(NCCCN3CCOCC3)o2)c1 | 7 | -4 | 78* | -12 | 23 | 22
CC1=CC(=O)CC(C)(C)C1(O)/C=C/C(C)=C/C(=O)O (configuration not stated) | 6 | 4 | -11 | 6 | -1 | 8
COc1cc(/C=C/C(=O)c2c(O)ccc3c(C)cc(=O)oc23)ccc1O | 29 | -28 | 8 | 0 | 4 | 44
O=C(Nc1ccc(F)cc1)Nc1nnc([C@@H]2C[C@H](O)[C@@H](CO)O2)s1 | -41 | 2 | 12 | -23 | 3 | -9
O=C(CCS(=O)(=O)c1ccccc1)Nc1nc2c(s1)COc1ccccc1-2 | -43 | 4 | 15 | -14 | 8 | 92*
CC(C)(C)OC(=O)N1CCC(NC(=O)c2nc[nH]c2C(=O)NCC(=O)OCc2ccccc2)CC1 | 3 | -2 | 16 | 13 | 16 | 55*
C=CCNC1=C(Cl)C(=O)c2ccccc2C1=O | -10 | -8 | 13 | -50 | 17 | -1
COc1ccc(COC(=O)CCc2c[nH]c3ccccc23)cc1F | 2 | 11 | -11 | 12 | -31 | -10
COc1cc(-c2coc3c(C(=O)NC4CCCCC4)cccc23)ccc1O | -58 | -23 | 24 | 22 | -19 | -4
C=CCOc1ccc2nc(NC(=O)OC)[nH]c2c1 | -50 | -32 | 0 | -7 | 34 | -72
COc1ccc(CN2CCN(C(c3ccc(F)cc3)c3ccc(F)cc3)CC2)c(OC)c1OC | -18 | 0 | 24 | 29 | 22 | 77*
SMILES | HIF-2a block | KKLEB tox | TWEAK-Fn14 inh | TROY NFkB inh | CF NFkB inh | Peg3 promoter
COc1ccccc1-c1sc2cc3c(cc2c1-c1ccc(OCCN2CCCCC2)cc1)OCO3 | 22 | -28 | -32 | -1 | 25 | 100*
Cc1cc(NC(=O)C(C)C)ncc1NC(=O)c1cccc(F)c1 | 1 | -3 | -9 | 2 | 1 | -3
Nc1nc(CCl)nc(Nc2ccc3ccccc3c2)n1 | -125 | -37 | 16 | -27 | 78* | -32
O=[N+]([O-])/C=C/c1c(OCc2ccccc2)ccc2ccccc12 | 95* | -54* | -9 | 0 | 61* | 101*
CCN1C(=O)[C@@H]2[C@@H](c3ccc(SC4CCCCC4)cc3)N3CCCC[C@@]3(C(=O)OC)[C@@H]2C1=O | 39 | -6 | 61* | 63* | 18 | 4
CC(C)NC1=C(Cl)C(=O)c2ccccc2C1=O | -53 | -22 | 14 | -28 | 50* | -36
O=C(O)c1cnc(-c2ccccc2)nc1Sc1ccc(Cl)cc1Cl | 4 | 9 | -17 | 61* | 2 | 4
O=C1C(Cl)=C(NCc2cccnc2)C(=O)c2ccccc21 | 14 | -6 | 6 | -29 | 37 | 2
CCCCCCCCCCCCCCCC[N+](C)(C)Cc1ccc(F)cc1 | 37 | -32 | 6 | 13 | 10 | 105*
CO[C@H]1CN(C)C(=O)c2ccc(NS(=O)(=O)c3ccccc3F)cc2OC[C@H](C)NC[C@@H]1C | 9 | . | . | . | . | .
Cc1cc(C(=O)CSc2ccc(Cl)cc2)cc(C)c1OC(=S)N(C)C | -147 | -3 | 44 | 80* | 3 | -231
COc1cccc(NC(=O)N2CCc3nc(Nc4ccc(C(C)C)cc4)ncc3C2)c1 | -59 | 2 | 75* | 71* | -13 | -33
COc1cc(/C=N/NC(=O)Cc2ccccc2)ccc1Oc1ccc([N+](=O)[O-])cc1[N+](=O)[O-] | -1 | 0 | 52* | 21 | 9 | 15
O=C(Nc1ccc(N2CCOCC2)cc1)c1ccc2nc(-c3ccco3)c(-c3ccco3)nc2c1 | -3 | -12 | 8 | 2 | 4 | -19
CN(c1ccccc1)c1ccc(/C=C(\C#N)c2nnc3n2CCCCC3)cc1[N+](=O)[O-] | -56 | -11 | -40 | -8 | 31 | -16
Cc1ccccc1/C=N/NC(=O)CSc1nc2ccccc2o1 | -188 | 1 | 65* | 48 | -2 | -265
COc1cc(-c2nc(=S)[nH][nH]2)cc(OC)c1OC | 16 | 12 | 10 | 21 | -5 | -8
Cc1nn(-c2ccccc2Cl)c2sc(C(=O)Nc3nnc(C4CC4)s3)cc12 | 20 | -14 | -29 | 4 | 14 | 18
CCN(c1ccccc1)S(=O)(=O)c1cc(C(=O)Nc2ccc(F)c(F)c2)ccc1F | -24 | 2 | 80* | 63* | 23 | 42
COc1ccc(-n2c(CCC(=O)O)ccc2-c2ccc(F)cc2)c(OC)c1 | 7 | 10 | 30 | 51* | 2 | 3

Screening data: PubChem BioAssay, Sanford-Burnham Center for Chemical Genomics
